About 83,000 compounds went through this panel and 20% of them were active in at least one assay; those are over-represented in the sample as a whole.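 Results are percent growth after 48 hours of single-concentration exposure. 100 means growth as in untreated cells, lower positive values show inhibition; negative values down to -100 show cell death.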 Activity calls are given as the source filed them.
tested on: M14 melanoma; assay: NCI-60 one-dose screen, 48 h (100 = growth as untreated, 0 = no growth, -100 = all killed); details: 10 µM unless noted
Experimental: Growth inhibition of the M14 human tumor cell line is measured as a screen for anti-cancer activity. Cells are grown in 96 well plates and exposed to the test compound for 48 hours. Compounds are tested at a single concentration, which is 10^-5 M for most compounds. The reported endpoint is percent growth (GI% or GIPRCNT), where numbers from 0 - 100% represent growth inhibition, and numbers from -100% - 0 represent cell death. For example, a value of 40 represents 60% growth inhibition. A value of 0 means no net growth occurred over the course of the experiment. A value of -40 indicates 40% of cells at the beginning of the experiment died by the end of the experiment. A value of -100 means all cells are dead at the end of the experiment.
NCI-60 Human Tumor Cell Lines Screen was performed using the standard one-dose NCI protocol, which is described in more detail at https://dtp.cancer.gov/discovery_development/nci-60/default.htm.
Compounds with GIPRCNT values below 10 were considered active. Activity score was based on GIPRCNT using the following formula: […]
Score is 0 for GIPRCNT values of 100 or above, 50 for GIPRCNT values of 0, and 100 for GIPRCNT values of -100.

Structure (SMILES)	growth
CCOC(=O)C1=C(C(=O)c2ccc(Br)cc2)C(c2ccc(Br)cc2)NC(=S)N1 (stereo not given)	97.2% (inactive)
Cc1ccc(-c2cn(C/C=C3\C=CN(S(=O)(=O)c4ccccc4)CC3)nn2)cc1	92.5% (inactive)
C=CCCCCOc1ccccc1-c1cnc(OCCCCC=C)n1C	72.6% (inactive)
Cn1cc(-c2nnc(-c3cn(C)c4ncccc34)s2)c2ccccc21	92.8% (inactive)
CCN(CC)CCCNCc1cc(-c2ccccc2)nc2ccccc12	4.63% (active)
C=C(C)[C@@H]1CC[C@]2(C)[C@H](CC[C@@H]3[C@@H]([C@@](C)(O)CCC=C(C)C)CC[C@]32C)[C@@]1(C)CCC(=O)N1CCN(C)CC1	-70.5% [100 µM] (active)
O=S(=O)(NCCNc1nccc(-c2c(-c3cccc(F)c3)nc3occn23)n1)c1ccc(C(F)(F)F)cc1	95.4% (inactive)
Nc1cccc2c1C(=O)c1cccc(NC(=O)c3ccccc3)c1C2=O	14.2% (inactive)
CCCCCN(CCCCC)CCCCCCCCN1CCCc2ccccc21	89.8% (inactive)
O=C1Nc2ccccc2/C1=C/C(=O)c1ccc(N2CCCC2)cc1	108% (inactive)
COC(=O)C(=Cc1ccccc1[N+](=O)[O-])C(=O)OC	32% (inactive)
COc1ccc2c(c1)C(C)Cc1c(ncnc1-n1cnc3ccccc31)N2C (stereo not given)	18.3% (inactive)
COc1cc(NN=C(c2ccc(O)cc2)c2ccc(O)cc2)c([N+](=O)[O-])cc1[N+](=O)[O-]	-15.9% (active)
Cc1cc2c(C(C)C)c(O)c(O)c(C=NCc3ccoc3)c2c(O)c1-c1c(C)cc2c(C(C)C)c(O)c(O)c(C=NCc3ccco3)c2c1O	65.4% (inactive)
O=c1[nH]c(CN2CCN(c3cccc(Cl)c3)CC2)nc2cc(Cl)ccc12	89.1% (inactive)
C[n+]1cccc(NC(=O)c2ccc3ccc4ccc(C(=O)Nc5ccc[n+](C)c5)nc4c3n2)c1	53.6% (inactive)
O=C(NNc1ccc(-c2ccccc2)nn1)c1ccc(F)cc1	99.9% (inactive)
O=C(Nc1cc(-c2cccnc2)nc(NCCCN2CCOCC2)n1)c1cc(Br)cc(C(F)(F)F)c1	-72.1% (active)
Nc1cc(N)c(N=Nc2ccc(S(=O)(=O)O)cc2)cc1N=Nc1ccc(-c2ccc(N=Nc3ccc(O)c(C(=O)O)c3)cc2)cc1	99.8% (inactive)
COCCCNc1nc(NC(=O)c2cc(OC)cc(OC)c2)cc(-c2cccnc2)n1	107% (inactive)

Structure (SMILES)	growth
Cc1ccc(S(=O)(=O)Nc2ccccc2)cc1N	96.2% (inactive)
CCCCOC(=O)c1c(C)[nH]c(/C=C2\N=C(c3ccc[nH]3)C=C2OC)c1C	-18.6% (active)
C#C[C@]1(O)CC[C@H]2[C@@H]3CC=C4c5nc(Nc6ccc(OC)cc6OC)sc5CC[C@]4(C)[C@H]3CC[C@@]21C	-41.4% (active)
COCc1nc2ccccc2[nH]1	100% (inactive)
CC1(C)CC[C@]2(C(=O)O)CC[C@]3(C)C(=CC[C@@H]4[C@@]5(C)C/C(=C/c6cccnc6)[C@H](O)C(C)(C)[C@@H]5CC[C@]43C)[C@@H]2C1	3.32% [100 µM] (active)
Nc1nc(N)c2c(n1)NC(c1ccc(F)cc1)C1CCc3ccccc3C1=N2 (stereo not given)	62.8% (inactive)
C[C@]12CCc3c(ccc4cc(O)ccc34)[C@@H]1CC[C@H]2O	101% (inactive)
C=C(CC(=O)OC)C(C)=O	119% (inactive)
COc1ccc(-c2cc(-c3ccccc3)nc(NCCNc3ccnc4cc(Cl)ccc34)n2)cc1	-78.7% (active)
c1cc2ccc3cc2cc1CNCCN1CCNCc2ccc4ccc(cc4c2)CNCCN(CCNC3)CCNCc2ccc3ccc(cc3c2)CNCC1	96.3% (inactive)
Cc1cccc(/C=C2\N=C(c3ccccc3)N(c3ccc(S(N)(=O)=O)cc3)C2=O)c1	107% (inactive)
CC[C@@H]1NC(=O)[C@@H]2CCCCN2C(=O)[C@@H]2CCCN2C(=O)[C@@H](NC(=O)[C@H](Cc2cc(F)cc(F)c2)NC(=O)Nc2ccc(C3CC3)cc2F)[C@H](C)OC(=O)[C@@H]2C[C@@H](C)CN2C1=O	16.8% (inactive)
CC1(C)S[C@@H]2[C@H](NC(=O)[C@H](C(=O)O)c3cccs3)C(=O)N2[C@H]1C(=O)O	102% (inactive)
CNC(=O)c1cc(Oc2ccc3nc(NC(=O)c4ccc5ncccc5c4)sc3c2)ccn1	102% (inactive)
C#CCOc1ccc(C2=NN(CC3CC3)C3N=C(Cl)c4ncn(CC5CC5)c4N23)cc1OCC#C (stereo not given)	74.3% (inactive)
O=C(OCc1ccc2c(Cl)cc(Cl)c(O)c2n1)N1CCNCC1	43.6% (inactive)
CC1=CC[C@@H]2C(C)(C)[C@@H](O)CC[C@@]2(C)[C@@H]1COc1ccc2ccc(=O)oc2c1	76.9% (inactive)
CCOc1ccccc1/C=N\Nc1ccc(S(=O)(=O)c2ccc(N/N=C/c3ccccc3OCC)cc2)cc1	96.9% (inactive)
COc1ccc(C(=O)/C=C/c2ccccn2)c(O)c1	86.6% (inactive)
COc1ccc(/C=C(/C2=NCCN2)n2ccc3ccccc32)cc1	86.2% (inactive)
